A selection: hits, their analogues and other compounds. The true share with any hit is near 1.4%.
TSHR antagonist: human thyrotropin receptor antagonism; P16473; TSHR-expressing cells, TSH-stimulated cAMP HTRF, 2 h; active compounds read low; AID 504810; actives 0.2% (n = 330,000); activity change, negative = inhibition, % at 11.5 µM;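 active = activity change below a set negative limit, meaning inhibition stronger than a set level, cut at about -70% in these data; inconclusive = activity change between two set negative limits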
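Cell-based HTRF cAMP assay; TSHR cells + compound, TSH EC80 (4nM final), 2 h, 37 deg C. Lysis with anti-cAMP cryptate and cAMP-d2, 30 min RT, read 665/620 nm.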
BRCA1 expr up: increases BRCA1 expression; MCF7-BRCA1-FFLuc reporter, luminescence, 48 h; response scale: scaled: vehicle 0%, 10 µM genistein 100%; Potency, µM (top dose mostly 46.1 µM), hits mostly activators; actives 1.1% (n = 380,000); also: nearly all actives have a fitted effect of over 80% in size
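Reporter cells (MCF7, BRCA1 promoter-firefly luciferase) received library compounds across a concentration series for 48 h. End-point luminescence was measured and concentration-effect curves derived after normalization.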
GLS inhibitor: blocks human kidney-isoform glutaminase activity | GLS enzymatic activity, qHTS titration | AID 624170 | actives 0.21% (n = 410,000) | Potency, µM (series often up to 45.5 µM), actives largely listed as inhibitors | O94925
Target sequence (O94925 whole entry, looked up, canonical isoform): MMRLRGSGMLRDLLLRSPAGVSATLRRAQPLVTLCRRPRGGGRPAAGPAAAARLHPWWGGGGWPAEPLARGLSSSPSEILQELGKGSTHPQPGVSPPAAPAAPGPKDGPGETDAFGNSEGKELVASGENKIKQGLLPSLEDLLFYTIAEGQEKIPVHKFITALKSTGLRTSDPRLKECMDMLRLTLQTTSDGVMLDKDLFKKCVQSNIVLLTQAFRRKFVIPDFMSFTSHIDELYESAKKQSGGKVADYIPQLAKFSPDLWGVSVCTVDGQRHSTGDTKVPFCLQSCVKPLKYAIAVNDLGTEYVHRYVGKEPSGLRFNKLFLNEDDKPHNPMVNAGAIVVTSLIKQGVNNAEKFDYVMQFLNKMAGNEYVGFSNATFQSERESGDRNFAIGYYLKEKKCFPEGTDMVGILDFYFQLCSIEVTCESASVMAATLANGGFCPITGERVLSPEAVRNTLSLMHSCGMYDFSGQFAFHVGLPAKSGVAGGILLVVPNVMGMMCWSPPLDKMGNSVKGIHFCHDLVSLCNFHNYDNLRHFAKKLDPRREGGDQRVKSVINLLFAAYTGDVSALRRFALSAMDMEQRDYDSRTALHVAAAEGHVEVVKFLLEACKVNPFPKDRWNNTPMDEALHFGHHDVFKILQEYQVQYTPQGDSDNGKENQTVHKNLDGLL
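Two-point fluorescence kinetic (t0, 30 min RT) for hKGA; glutamate detected via glutamate oxidase–HRP–Amplex Red. Substrate: 1 mM L-glutamine solution; buffer 45 mM KH2PO4, pH 8.2.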
p53 reactivator: re-activators of mutant p53; Potency, µM (highest dose often 92.2 µM), most hits filed as activators; H1299 p53-A138V BP100-luciferase reporter, luminescence, 24 h; actives 0.063% (n = 320,000); also: nearly all actives have a fitted effect of over 45% in size
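H1299 (p53-null), stable ts p53-A138V + BP100-Luc; 1000 cells/well, Opti-MEM/10% FBS; cpd 4 pt, 1:5; 24 h, 37 deg C, 5% CO2; detection reagent 10 min RT; luminescence.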
TCR act: T cell receptor activation | primary human leukocytes, anti-CD3, IL-2 HTRF, 48 h | Potency, µM (top dose mostly 9.22 µM), hits mostly activators | 330,000 tested, under 10 active | AID 504894
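Using a-CD3 beads without co-stimulation, primary human leukocytes were exposed to compounds for 48 hr. An HTRF IL-2 kit measured the cytokine, with europium-to-d2 energy transfer producing emission at 665nm upon 320nm excitation.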
N370S GC mod: N370S glucocerebrosidase modulation, Gaucher chaperone candidate. P04062. N370S GC spleen homogenate, 4MU-glucoside fluorescence. Potency, µM (titrated, usually from 59.4 µM), usual class: inhibitors. actives 0.092% (n = 330,000). AID 2101
Numbers stand for hits. Unless noted, calls follow the shape of the dose curve; as a rule, active = well fitted curve in the direction sought with a large enough effect; inconclusive = small, poorly fitted or top-dose-only effect, or another doubt; inactive = no such curve, though single readings can be large; an effect the other way counts as inactive or inconclusive.

How did O=C(Cc1cccs1)NCc1cccc(Br)c1 do in these assays?
TSHR antagonist: inactive; BRCA1 expr up: 4µM; GLS inhibitor: inactive; p53 reactivator: inactive; TCR act: inactive; N370S GC mod: inactive

Results for Cc1ccccc1Nc1nc(N)nc(COC(=O)c2ccco2)n1 ?
TSHR antagonist: inactive; BRCA1 expr up: 3.98µM; GLS inhibitor: inactive; p53 reactivator: inconclusive; TCR act: inactive

What do the screens show for `CN(C)c1ccc(-c2ccc3ccccc3n2)cc1`?
BRCA1 expr up: inactive

What do the screens show for `CCOC(=O)c1sc(NC(=O)c2ccccc2)cc1C`?
TSHR antagonist: inactive; BRCA1 expr up: inconclusive; GLS inhibitor: inactive; p53 reactivator: inactive; TCR act: inactive; N370S GC mod: inactive

Results for O=C(Nc1ccc2oc(-c3ccccc3)nc2c1)c1cccnc1 ?
TSHR antagonist: inactive; BRCA1 expr up: 2.8µM; GLS inhibitor: inactive; p53 reactivator: inactive; TCR act: inactive; N370S GC mod: inactive

What do the screens show for `CS(=O)c1ccccc1-c1nc(-c2cccc(Cl)c2)no1` (stereo not drawn)?
TSHR antagonist: inactive; BRCA1 expr up: inactive; GLS inhibitor: inactive; p53 reactivator: inactive; TCR act: inactive; N370S GC mod: inactive

What do the screens show for `CCOc1ccc(NC(=S)NC(=O)c2ccco2)cc1`?
TSHR antagonist: inactive; BRCA1 expr up: 7.1µM; GLS inhibitor: inactive; p53 reactivator: inconclusive; TCR act: inactive; N370S GC mod: inactive

What do the screens show for `O=S(=O)(Nc1cccc(-n2cnnn2)c1)c1ccccc1C(F)(F)F`?
TSHR antagonist: -136.0; BRCA1 expr up: inactive; GLS inhibitor: inactive; p53 reactivator: inactive; TCR act: inactive; N370S GC mod: inactive

Results for O=[N+]([O-])c1ccc(COc2ccc(CN3CCCC3)cc2)cc1 ?
BRCA1 expr up: inconclusive; GLS inhibitor: inactive; TCR act: inactive

How did O=C(NCCc1ccccc1F)c1cccc2cccnc12 do in these assays?
TSHR antagonist: inactive; BRCA1 expr up: 2µM; GLS inhibitor: inactive; p53 reactivator: inactive; TCR act: inactive; N370S GC mod: inactive

What do the screens show for `Cc1nnc(Sc2cc(NCCCO)c([N+](=O)[O-])c3nonc23)s1`?
TSHR antagonist: -85.6; BRCA1 expr up: inactive; GLS inhibitor: inconclusive; p53 reactivator: inactive; TCR act: inactive; N370S GC mod: inactive

How did CCOC(=O)c1ccc(-c2ccc3c(c2)CCC3)nc1C do in these assays?
TSHR antagonist: inactive; BRCA1 expr up: 10µM; GLS inhibitor: inactive; p53 reactivator: inconclusive; TCR act: inactive; N370S GC mod: inactive

Results for CC(=O)Nc1ccc(-c2csc(Nc3ncccn3)n2)cc1 ?
TSHR antagonist: inactive; BRCA1 expr up: 3.5µM; GLS inhibitor: inactive; p53 reactivator: inactive; TCR act: inactive; N370S GC mod: inactive

Results for COc1ccc(-c2nc(SC)n(S(=O)(=O)c3ccccc3)n2)cc1 ?
TSHR antagonist: inactive; BRCA1 expr up: 10µM; GLS inhibitor: inactive; p53 reactivator: inactive; TCR act: inactive; N370S GC mod: inactive

How did CO[C@@]1(NC(=O)CSC[C@@H](N)C(=O)O)C(=O)N2C(C(=O)O)=C(CSc3nnnn3C)CS[C@@H]21 do in these assays?
GLS inhibitor: inactive

Results for CN(C=O)c1ccc(CSc2ccccc2)cc1 ?
BRCA1 expr up: 8.9µM; GLS inhibitor: inactive; TCR act: inactive

What do the screens show for `c1ccc(Sc2ncnc3c2oc2ccccc23)nc1`?
TSHR antagonist: inactive; BRCA1 expr up: 11.2µM; GLS inhibitor: inactive; p53 reactivator: inconclusive; TCR act: inactive; N370S GC mod: inactive

How did Cc1cc(NC(=O)c2ccc(N3CCCC3)c([N+](=O)[O-])c2)no1 do in these assays?
TSHR antagonist: inactive; BRCA1 expr up: inconclusive; GLS inhibitor: inactive; p53 reactivator: inactive; TCR act: inactive; N370S GC mod: inactive

Results for CCCOc1ccc(CC2CCC(=O)NC2=O)cc1 (stereo not drawn) ?
TSHR antagonist: inactive; BRCA1 expr up: inactive; GLS inhibitor: inactive; p53 reactivator: inactive; TCR act: inactive; N370S GC mod: inactive

Results for COc1ccc(NC(=O)CN(C)C(=O)CNC(=O)c2sc3ccccc3c2Cl)cc1 ?
TSHR antagonist: inactive; BRCA1 expr up: 7.94µM; GLS inhibitor: inactive; p53 reactivator: inconclusive; TCR act: inactive

How did CC(C(=O)N1CCCCC1)n1sc2ccccc2c1=O (stereo not drawn) do in these assays?
TSHR antagonist: inactive; BRCA1 expr up: inconclusive; GLS inhibitor: inactive; p53 reactivator: 11.2µM; TCR act: inactive; N370S GC mod: inactive

Results for C(=Nc1cccnc1)c1ccc2ccccc2n1 ?
BRCA1 expr up: inactive

Results for CC(C)C[C@H](NC(=O)[C@@H](Cc1c[nH]c2ccccc12)NC(=O)[C@H](Cc1ccc(O)cc1)NC(=O)[C@H](CO)NC(=O)[C@H](Cc1c[nH]c2ccccc12)NC(=O)[C@H](Cc1cnc[nH]1)NC(=O)[C@@H]1CCC(=O)N1)C(=O)N[C@@H](CCCN=C(N)N)C(=O)N1CCC[C@H]1C(=O)NCC(N)=O ?
N370S GC mod: inactive

How did CCc1nc(SCc2ccc(Br)cc2)n[nH]1 do in these assays?
TSHR antagonist: inactive; BRCA1 expr up: 10µM; GLS inhibitor: inactive; p53 reactivator: inactive; TCR act: inactive; N370S GC mod: inactive

What do the screens show for `Cc1ccc2oc(C(=O)Nc3ccc(S(=O)(=O)Nc4onc(C)c4C)cc3)c(C)c2c1`?
TSHR antagonist: inactive; BRCA1 expr up: 11.2µM; GLS inhibitor: inactive; p53 reactivator: inactive; TCR act: inactive; N370S GC mod: inactive

What do the screens show for `O=C1C=CC(=O)C2=C1C1c3ccccc3C2c2ccccc21`?
N370S GC mod: inactive

What do the screens show for `CCOc1ccc(-c2csc(C3COc4ccccc4O3)n2)cc1` (stereo not drawn)?
BRCA1 expr up: 10µM; GLS inhibitor: inactive

Results for CCc1cccc(CC)c1NC(=O)C(Cc1ccccc1)NS(=O)(=O)c1cccc2nsnc12 (stereo not drawn) ?
GLS inhibitor: inactive

Results for Cc1ccc(S(=O)(=O)N2CCN(c3nc(-c4cccs4)nc4c3ncn4COC(=O)C(C)(C)C)CC2)cc1 ?
BRCA1 expr up: inactive

What do the screens show for `O=C(NCc1ccco1)c1sc2cc(F)ccc2c1Cl`?
TSHR antagonist: inactive; BRCA1 expr up: 12.6µM; GLS inhibitor: inactive; p53 reactivator: inactive; TCR act: inactive; N370S GC mod: inactive

How did Clc1ccc(-c2nnc(-c3ccc4ccccc4c3)o2)cc1 do in these assays?
BRCA1 expr up: 2µM; GLS inhibitor: inactive; TCR act: inactive

What do the screens show for `C#CCCc1cscc1/C=[N+](\[O-])c1ccc(C(=O)OCC)cc1`?
TSHR antagonist: inactive; BRCA1 expr up: 6.31µM; GLS inhibitor: inconclusive; p53 reactivator: inactive; TCR act: inactive

How did COc1cc2c(cc1OC)CN(c1ccc3ccccc3n1)CC2 do in these assays?
TSHR antagonist: inactive; BRCA1 expr up: 11µM; GLS inhibitor: inactive; p53 reactivator: inconclusive; TCR act: inactive; N370S GC mod: inactive

Results for COc1cc2c(NC3CCN(C)CC3)nc(N3CCN(C)CC3)nc2cc1OCCCN(C)C ?
BRCA1 expr up: inactive

Results for Cc1ccccc1/C=N/NC(=O)CSc1nc2ccccc2o1 ?
TSHR antagonist: inactive; BRCA1 expr up: inactive; GLS inhibitor: inactive; p53 reactivator: inconclusive; TCR act: inactive; N370S GC mod: inactive

High-throughput results as filed in PubChem.
